Experimental data: PubChem BioAssay
Unmarked numbers belong to inactive results. The source made the active and inactive calls.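 Rule for the calls, unless noted: active = mean inhibition above 46.5%, the solvent-only control mean plus 3 SD; inactive = the rest.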

Experiments:
[1] = test system: transactivating tegument protein VP16 (Human herpesvirus 1); assay: compounds suppressing VP16-driven luciferase signal – cell-based, luminescence, single concentration, counter-screen for SRC2 inhibitor project (AID 652007; in the data active = inhibition above about 36%); settings: cell-based VP16 transactivation luciferase reporter, at 8.9 µM, hits give high values
[2] = target: Nuclear receptor coactivator 2 (Homo sapiens) (UniProt Q15596); assay: inhibition of GAL4-SRC2 driven luciferase expression – cell-based, luminescence, HEK293, triplicate, confirmation (AID 652008); settings: HEK293 GAL4-SRC2 luciferase reporter, at 8.9 µM, hits give high values;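 note: 0% = DMSO-treated cells and 100% = Gossypol at 36 µM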
Chain of Nuclear receptor coactivator 2 (Homo sapiens) (Q15596 whole entry, looked up, the tested form may be a part): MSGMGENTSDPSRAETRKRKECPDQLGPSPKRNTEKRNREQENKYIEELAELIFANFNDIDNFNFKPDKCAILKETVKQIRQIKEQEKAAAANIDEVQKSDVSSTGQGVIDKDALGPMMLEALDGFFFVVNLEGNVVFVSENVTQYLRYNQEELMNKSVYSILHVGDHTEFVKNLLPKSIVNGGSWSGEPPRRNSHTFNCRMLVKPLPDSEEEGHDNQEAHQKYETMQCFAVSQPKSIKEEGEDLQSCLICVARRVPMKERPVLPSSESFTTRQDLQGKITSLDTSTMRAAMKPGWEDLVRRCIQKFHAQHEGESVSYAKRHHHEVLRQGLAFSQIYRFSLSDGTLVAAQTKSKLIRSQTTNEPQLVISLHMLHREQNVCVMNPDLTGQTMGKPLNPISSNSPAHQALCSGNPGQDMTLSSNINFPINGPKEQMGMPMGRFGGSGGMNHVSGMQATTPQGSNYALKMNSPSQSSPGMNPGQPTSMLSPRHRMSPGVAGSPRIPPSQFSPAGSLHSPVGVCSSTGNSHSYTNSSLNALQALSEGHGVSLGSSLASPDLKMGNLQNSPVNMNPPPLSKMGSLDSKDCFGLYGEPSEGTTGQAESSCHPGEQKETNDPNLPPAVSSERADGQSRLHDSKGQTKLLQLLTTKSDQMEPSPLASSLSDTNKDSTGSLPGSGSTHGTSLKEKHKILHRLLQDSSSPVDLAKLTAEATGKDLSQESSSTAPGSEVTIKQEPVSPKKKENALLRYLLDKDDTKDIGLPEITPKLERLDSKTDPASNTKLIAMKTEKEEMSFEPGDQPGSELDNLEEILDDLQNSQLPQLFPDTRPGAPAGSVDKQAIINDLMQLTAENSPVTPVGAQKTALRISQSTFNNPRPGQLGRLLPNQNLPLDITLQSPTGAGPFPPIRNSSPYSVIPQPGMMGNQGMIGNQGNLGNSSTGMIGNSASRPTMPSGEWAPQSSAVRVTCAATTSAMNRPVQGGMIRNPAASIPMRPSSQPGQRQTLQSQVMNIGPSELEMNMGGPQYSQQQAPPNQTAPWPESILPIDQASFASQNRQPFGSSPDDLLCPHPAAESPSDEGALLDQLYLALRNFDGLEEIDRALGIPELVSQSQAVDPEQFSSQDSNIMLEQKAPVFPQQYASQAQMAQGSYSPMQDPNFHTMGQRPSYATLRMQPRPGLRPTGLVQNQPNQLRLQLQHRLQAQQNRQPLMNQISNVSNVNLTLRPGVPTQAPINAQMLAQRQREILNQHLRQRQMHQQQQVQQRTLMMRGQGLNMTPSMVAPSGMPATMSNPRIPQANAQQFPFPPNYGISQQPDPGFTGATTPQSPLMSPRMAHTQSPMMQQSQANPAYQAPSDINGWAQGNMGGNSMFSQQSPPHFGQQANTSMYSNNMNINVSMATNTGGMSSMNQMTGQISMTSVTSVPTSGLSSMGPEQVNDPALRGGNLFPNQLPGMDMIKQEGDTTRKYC

| SMILES | inhibition [1] | inhibition [2] |
| --- | --- | --- |
| CC(=O)N1CCOc2ccc(S(=O)(=O)NCC3CCC(C(=O)Nc4ccc(C)cn4)CC3)cc21 (stereo unspecified) | 14.8% | 15.4% |
| O=C(CCCN1C(=O)/C(=C/c2ccccc2Cl)SC1=S)Nc1ccccn1 | 25.5% | 43.8% |
| Cc1ccc(C)c(OCc2ccc(C(=O)Nc3ccc([N+](=O)[O-])cn3)o2)c1 | 8.86% | 35.9% |
| CCN(CC)CCNC(=O)c1ccc(NC(=O)c2ccc(S(=O)(=O)N3CCCC3)cc2)cc1 | -4.61% | -8.26% |
| Cc1nc(SCc2ccc(C(=O)O)cc2)nc2c1CCCC2 | 10.8% | 23.6% |
| Cn1nnnc1Sc1ncnc2scc(-c3cccc(C(F)(F)F)c3)c12 | 36.9% (active) | 52.3% (active) |
| O=[N+]([O-])c1ccc(Oc2ccc(F)cc2Br)c2ccncc12 | 7.49% | 50.2% (active) |
| Cc1nc(NCc2ccco2)c2c(C)c(C)sc2n1 | 12% | 38% |
| COc1ccccc1NS(=O)(=O)c1ccc(C)c(C(=O)NC2CCN(Cc3ccccc3)CC2)c1 | 17.2% | 36.4% |
| CC(=O)Nc1c([N+](=O)[O-])cc(C)c(Cl)c1[N+](=O)[O-] | -10.7% | 3.8% |
| Cc1ccc(N(C(=O)CCl)C(C(=O)NC2CCCCC2)c2cccnc2)cc1C (stereo unspecified) | 55.2% (active) | 61.7% (active) |
| Cc1nc(-c2ccc(NC(=O)c3ccco3)cc2)cs1 | 18.9% | 60.4% (active) |
| CC(C)C[C@@H]1COc2cc(Br)ccc2S(=O)(=O)N1Cc1cn(CCC2OCCCO2)nn1 | -3.85% | 3.37% |
| CCc1ccc(C(=O)Nc2nc3ccccc3[nH]2)cc1 | -1% | 45.8% |
| O=C(c1ccccc1)C(CN1CCCCC1)c1ccccc1 (stereo unspecified) | 29.1% | 63.6% (active) |
| CN1CCN(S(=O)(=O)c2ccc(N(C)Cc3cccc(F)c3)nc2)CC1 | -0.35% | -11.8% |
| Cc1c(C=O)n(C)n(-c2ccccc2)c1=O | -14.4% | 2.35% |

| SMILES | inhibition [1] | inhibition [2] |
| --- | --- | --- |
| O=C(O)CCCc1ccc2c(c1)CCc1ccccc1-2 | 29.6% | 77.1% (active) |
| Cn1nnnc1Sc1ncnc2scc(-c3ccc(Br)cc3)c12 | 25% | 37.2% |
| O=C(N=C1SC2CS(=O)(=O)CC2N1Cc1ccccc1)C1CCCO1 (stereo unspecified) | -0.59% | -2.87% |
| CCOC(=O)CN(C)C(=O)CCc1nnc(-c2ccc(-c3ccccc3)cc2)o1 | -17.7% | 19.8% |
| O=C(COC(=O)c1cc(S(=O)(=O)N2CCOCC2)ccc1F)NCc1ccc2c(c1)OCO2 | -10.1% | -5.62% |
| CCOc1ccc(-n2cc(C(=O)NCc3ccco3)c3cc(OC)c(OC)cc3c2=O)cc1 | 2.87% | -7.4% |
| CCOC(=O)[C@]12CCC=C1N(CCC1=CCCCC1)C(=O)[C@H](CC(=O)N1CCC(c3ccccc3)CC1)C2 | 1.35% | -24.7% |
| COc1ccc(OC)c(NC(=O)C(C)OC(=O)c2cc3ccccc3[nH]2)c1 (stereo unspecified) | -2.68% | 17.6% |
| C=CCn1nc(C(=O)N2CCOCC2)cc1-c1sc(NC(=O)c2ccccc2)nc1C | -15.6% | 24.6% |
| CCC(=O)Nc1ccc(NC(=O)c2oc3ccccc3c2C)cc1 | -12.3% | 38.1% |
| CCS(=O)(=O)c1cc([N+](=O)[O-])c(Sc2ccccc2NC(C)=O)s1 | -21% | -26.1% |
| CCN(CC)S(=O)(=O)c1ccc(/C=C/C(=O)OCC(=O)NCc2ccc3c(c2)OCO3)cc1 | -0.7% | -11.1% |
| COc1ccc(CCNC(=S)N2CCC(C(=O)c3ccc(F)cc3)CC2)cc1OC | 11.5% | 20.5% |
| CCOc1ccc(-c2cc(CCCC(=O)NCc3ccco3)no2)cc1 | 16.9% | 37.5% |
| C=CCNC(=S)NCc1ccccc1 | -11.1% | -24.7% |
| CC1CCCCC12NC(=O)N(CC(=O)Nc1ccc(OC(F)F)cc1)C2=O (stereo unspecified) | -18.4% | -11.2% |
